# Test results reported in PMC7862700, “An all-to-all approach to the identification of sequence-specific readers for epigenetic DNA modifications on cytosine”.
# Columns and labels:
# Experiment in all cases: DAPPL (digital affinity profiling via proximity ligation, sequencing); 10 mM Tris-HCl pH 7.5, 50 mM NaCl, 1 mM DTT, 4% glycerol, room temperature, 30 min; GST-TFs on glutathione beads, 16-mer random dsDNA library, 0.1% formaldehyde crosslink after washing; high values mean tight binding
# Conditions in all cases: protein: recombinant; tags: N-terminal GST; dsDNA, one strand shown
# FEV = biological target: T1, FEV (Homo sapiens, UniProt Q99581 1-238)
# T1 sequence: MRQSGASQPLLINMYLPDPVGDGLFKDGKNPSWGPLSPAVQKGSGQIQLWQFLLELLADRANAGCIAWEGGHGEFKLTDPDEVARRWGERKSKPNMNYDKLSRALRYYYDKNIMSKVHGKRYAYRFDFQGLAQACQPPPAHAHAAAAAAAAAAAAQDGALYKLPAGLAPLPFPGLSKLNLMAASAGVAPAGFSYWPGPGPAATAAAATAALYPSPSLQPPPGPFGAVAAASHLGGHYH
# Procedure, shortened: (§1)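 GST fusions of human transcription factors were expressed in yeast and captured with glutathione beads. Once given DNA barcodes and pooled alongside a tag-only sample, they were incubated for 30 min at room temperature with 200 nmole of a random double-stranded 16-mer DNA library in Tris/NaCl/DTT/glycerol buffer, then washed, crosslinked (0.1% formaldehyde), proximity-ligated, PCR-amplified and sequenced on an Illumina NextSeq500. The binding signal of each hexamer is its read frequency for a factor divided by its frequency for the tag-only sample.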
# ETV5 = ETV5 (Homo sapiens, UniProt P41161 1-510)
# ETV5, sequence (P41161 whole entry): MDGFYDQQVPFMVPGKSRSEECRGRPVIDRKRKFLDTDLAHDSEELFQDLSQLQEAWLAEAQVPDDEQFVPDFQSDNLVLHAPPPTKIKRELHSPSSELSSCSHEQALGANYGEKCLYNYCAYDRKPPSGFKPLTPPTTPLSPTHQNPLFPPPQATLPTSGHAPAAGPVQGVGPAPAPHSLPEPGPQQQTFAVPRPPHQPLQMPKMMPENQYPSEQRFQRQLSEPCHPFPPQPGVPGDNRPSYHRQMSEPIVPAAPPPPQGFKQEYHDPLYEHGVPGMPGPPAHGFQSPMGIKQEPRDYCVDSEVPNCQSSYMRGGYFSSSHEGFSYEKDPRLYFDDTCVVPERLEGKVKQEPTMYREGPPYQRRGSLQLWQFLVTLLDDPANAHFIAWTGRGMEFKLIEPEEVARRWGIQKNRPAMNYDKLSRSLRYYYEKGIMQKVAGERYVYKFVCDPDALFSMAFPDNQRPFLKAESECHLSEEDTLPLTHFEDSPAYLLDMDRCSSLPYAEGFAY
# Procedure, shortened: as §1
# SPIC = biological target: T2, SPIC (Homo sapiens, UniProt Q8N5J4 1-248)
# T2 sequence: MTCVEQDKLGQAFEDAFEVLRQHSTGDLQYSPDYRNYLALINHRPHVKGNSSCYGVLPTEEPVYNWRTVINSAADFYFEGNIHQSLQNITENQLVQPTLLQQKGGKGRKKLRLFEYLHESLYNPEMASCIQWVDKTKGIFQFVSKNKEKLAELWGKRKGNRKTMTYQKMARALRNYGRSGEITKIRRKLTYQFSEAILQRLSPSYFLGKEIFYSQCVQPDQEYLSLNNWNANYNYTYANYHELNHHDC
# Procedure, shortened: as §1
# ELF4 = ELF4 (Homo sapiens, UniProt Q99607 1-663)
# ELF4, sequence (Q99607 whole entry): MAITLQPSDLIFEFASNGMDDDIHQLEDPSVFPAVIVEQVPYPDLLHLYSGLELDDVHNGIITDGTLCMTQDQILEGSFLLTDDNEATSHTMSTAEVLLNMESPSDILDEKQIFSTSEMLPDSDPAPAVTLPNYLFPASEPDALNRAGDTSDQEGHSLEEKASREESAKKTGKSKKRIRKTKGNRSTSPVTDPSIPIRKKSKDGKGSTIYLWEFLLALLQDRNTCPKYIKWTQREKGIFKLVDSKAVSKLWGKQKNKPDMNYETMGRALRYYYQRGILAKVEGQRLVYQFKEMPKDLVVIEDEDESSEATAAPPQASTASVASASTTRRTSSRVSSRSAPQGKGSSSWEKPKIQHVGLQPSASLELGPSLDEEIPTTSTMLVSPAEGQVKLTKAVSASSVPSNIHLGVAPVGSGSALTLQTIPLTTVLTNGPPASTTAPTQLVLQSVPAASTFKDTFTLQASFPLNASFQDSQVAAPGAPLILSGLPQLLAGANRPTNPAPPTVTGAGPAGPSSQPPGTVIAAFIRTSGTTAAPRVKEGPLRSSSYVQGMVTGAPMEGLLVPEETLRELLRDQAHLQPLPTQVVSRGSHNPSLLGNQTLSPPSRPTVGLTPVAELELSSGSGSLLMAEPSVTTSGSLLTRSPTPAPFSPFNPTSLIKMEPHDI
# Procedure, shortened: as §1
# ELK4 = biological target: T3, ELK4 (Homo sapiens, UniProt P28324-2 1-405)
# T3 sequence: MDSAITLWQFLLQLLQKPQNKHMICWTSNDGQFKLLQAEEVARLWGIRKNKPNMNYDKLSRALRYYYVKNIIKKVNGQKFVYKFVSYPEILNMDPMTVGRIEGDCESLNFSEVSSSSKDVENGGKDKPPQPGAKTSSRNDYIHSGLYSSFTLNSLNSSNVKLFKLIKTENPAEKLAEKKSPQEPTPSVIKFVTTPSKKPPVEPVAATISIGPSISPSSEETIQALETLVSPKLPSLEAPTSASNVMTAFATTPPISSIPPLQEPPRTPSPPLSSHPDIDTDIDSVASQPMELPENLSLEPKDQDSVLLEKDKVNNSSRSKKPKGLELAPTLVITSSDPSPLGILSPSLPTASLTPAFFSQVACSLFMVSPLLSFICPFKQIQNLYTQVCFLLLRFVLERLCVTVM
# Procedure, shortened: as §1
# ETV2 = biological target: T4, ETV2 (Homo sapiens, UniProt O00321 1-342)
# T4 sequence: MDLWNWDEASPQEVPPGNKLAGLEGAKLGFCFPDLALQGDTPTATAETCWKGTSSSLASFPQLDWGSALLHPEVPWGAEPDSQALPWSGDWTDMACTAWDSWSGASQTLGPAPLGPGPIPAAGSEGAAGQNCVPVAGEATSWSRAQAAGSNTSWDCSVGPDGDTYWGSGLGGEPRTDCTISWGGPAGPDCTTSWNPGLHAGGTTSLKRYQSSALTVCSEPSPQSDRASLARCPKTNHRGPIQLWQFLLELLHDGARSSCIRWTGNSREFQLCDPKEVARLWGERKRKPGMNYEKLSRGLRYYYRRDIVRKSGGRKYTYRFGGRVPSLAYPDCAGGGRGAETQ
# Procedure, shortened: as §1
# ELF3 = biological target: T5, ELF3 (Homo sapiens, UniProt P78545 1-371)
# T5 sequence: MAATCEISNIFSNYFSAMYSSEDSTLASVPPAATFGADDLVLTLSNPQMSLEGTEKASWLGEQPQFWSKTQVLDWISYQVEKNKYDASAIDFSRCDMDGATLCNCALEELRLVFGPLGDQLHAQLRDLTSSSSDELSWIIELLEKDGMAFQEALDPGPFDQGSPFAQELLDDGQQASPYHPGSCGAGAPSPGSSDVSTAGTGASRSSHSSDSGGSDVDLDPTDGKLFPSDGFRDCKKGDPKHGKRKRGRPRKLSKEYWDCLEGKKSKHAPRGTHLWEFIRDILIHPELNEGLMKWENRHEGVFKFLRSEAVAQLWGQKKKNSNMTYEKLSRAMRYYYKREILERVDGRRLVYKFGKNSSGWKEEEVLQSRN
# Procedure, shortened: as §1
# ETV1 = ETV1 (Homo sapiens, UniProt P50549 1-477)
# ETV1, sequence (P50549 whole entry): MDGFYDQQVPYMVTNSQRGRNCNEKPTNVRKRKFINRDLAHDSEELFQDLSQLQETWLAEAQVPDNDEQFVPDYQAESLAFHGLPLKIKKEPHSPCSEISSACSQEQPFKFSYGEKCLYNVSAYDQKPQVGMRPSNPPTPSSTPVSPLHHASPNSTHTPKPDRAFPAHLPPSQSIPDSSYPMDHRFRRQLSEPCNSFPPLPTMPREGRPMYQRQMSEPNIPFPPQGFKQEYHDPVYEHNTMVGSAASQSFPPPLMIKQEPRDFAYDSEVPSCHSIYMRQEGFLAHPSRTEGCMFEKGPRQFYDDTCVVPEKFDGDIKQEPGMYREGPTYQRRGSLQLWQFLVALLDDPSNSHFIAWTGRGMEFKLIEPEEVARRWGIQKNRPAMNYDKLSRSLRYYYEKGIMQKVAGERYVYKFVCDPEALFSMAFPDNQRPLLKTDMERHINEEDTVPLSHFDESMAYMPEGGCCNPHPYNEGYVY
# Procedure, shortened: as §1
# ERF = biological target: T6, ERF (Homo sapiens, UniProt P50548 1-548)
# T6 sequence: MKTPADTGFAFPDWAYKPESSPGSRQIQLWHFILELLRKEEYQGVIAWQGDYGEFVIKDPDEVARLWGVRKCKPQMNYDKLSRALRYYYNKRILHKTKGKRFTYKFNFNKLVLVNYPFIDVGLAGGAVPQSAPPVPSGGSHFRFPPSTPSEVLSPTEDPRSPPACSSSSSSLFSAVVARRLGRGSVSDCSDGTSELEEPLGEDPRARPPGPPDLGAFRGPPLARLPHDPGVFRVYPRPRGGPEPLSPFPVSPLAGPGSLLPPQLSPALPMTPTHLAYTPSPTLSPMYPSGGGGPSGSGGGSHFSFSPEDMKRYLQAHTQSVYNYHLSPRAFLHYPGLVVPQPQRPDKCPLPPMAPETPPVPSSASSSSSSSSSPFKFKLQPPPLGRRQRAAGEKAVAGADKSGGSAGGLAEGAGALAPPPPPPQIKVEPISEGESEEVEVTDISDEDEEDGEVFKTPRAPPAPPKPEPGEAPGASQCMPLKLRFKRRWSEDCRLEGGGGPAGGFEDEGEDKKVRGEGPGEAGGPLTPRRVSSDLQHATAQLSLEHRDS
# Procedure, shortened: as §1
# ETV3L = biological target: T7, ETV3L (Homo sapiens, UniProt Q6ZN32 1-361)
# T7 sequence: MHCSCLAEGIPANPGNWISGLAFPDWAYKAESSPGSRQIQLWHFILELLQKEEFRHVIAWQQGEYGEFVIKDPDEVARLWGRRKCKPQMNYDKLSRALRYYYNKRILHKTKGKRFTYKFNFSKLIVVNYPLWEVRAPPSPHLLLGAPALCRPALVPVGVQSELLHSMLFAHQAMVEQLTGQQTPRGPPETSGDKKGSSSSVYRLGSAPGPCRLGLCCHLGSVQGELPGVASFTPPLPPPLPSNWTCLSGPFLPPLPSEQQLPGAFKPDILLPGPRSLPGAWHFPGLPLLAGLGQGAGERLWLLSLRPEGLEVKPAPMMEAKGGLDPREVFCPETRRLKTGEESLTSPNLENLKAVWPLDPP
# Procedure, shortened: as §1
# ETS2 = biological target: T8, ETS2 (Homo sapiens, UniProt P15036 1-469)
# T8 sequence: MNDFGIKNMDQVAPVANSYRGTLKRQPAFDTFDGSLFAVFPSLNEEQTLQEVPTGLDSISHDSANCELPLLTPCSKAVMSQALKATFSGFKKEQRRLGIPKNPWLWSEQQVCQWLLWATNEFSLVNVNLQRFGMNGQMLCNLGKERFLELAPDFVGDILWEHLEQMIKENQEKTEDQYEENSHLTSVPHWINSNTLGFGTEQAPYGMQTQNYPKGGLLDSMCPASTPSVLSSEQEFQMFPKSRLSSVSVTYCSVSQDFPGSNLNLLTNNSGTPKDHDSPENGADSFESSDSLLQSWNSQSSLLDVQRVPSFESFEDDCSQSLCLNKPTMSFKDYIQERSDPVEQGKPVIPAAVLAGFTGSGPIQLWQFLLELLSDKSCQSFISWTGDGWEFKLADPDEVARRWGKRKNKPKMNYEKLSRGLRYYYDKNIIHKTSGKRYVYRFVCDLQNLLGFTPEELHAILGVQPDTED
# Procedure, shortened: as §1
# SPDEF = biological target: T9, SPDEF (Homo sapiens, UniProt O95238 1-335)
# T9 sequence: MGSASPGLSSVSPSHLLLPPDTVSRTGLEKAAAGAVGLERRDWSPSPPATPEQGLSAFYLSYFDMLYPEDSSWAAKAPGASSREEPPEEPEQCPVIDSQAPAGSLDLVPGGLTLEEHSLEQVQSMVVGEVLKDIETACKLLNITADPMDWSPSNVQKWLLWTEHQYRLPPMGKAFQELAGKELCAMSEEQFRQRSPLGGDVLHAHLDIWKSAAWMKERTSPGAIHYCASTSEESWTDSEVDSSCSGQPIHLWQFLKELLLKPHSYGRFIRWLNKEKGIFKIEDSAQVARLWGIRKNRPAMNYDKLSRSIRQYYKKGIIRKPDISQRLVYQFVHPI
# Procedure, shortened: as §1
# ETV7 = biological target: T10, ETV7 (Homo sapiens, UniProt Q9Y603 1-341)
# T10 sequence: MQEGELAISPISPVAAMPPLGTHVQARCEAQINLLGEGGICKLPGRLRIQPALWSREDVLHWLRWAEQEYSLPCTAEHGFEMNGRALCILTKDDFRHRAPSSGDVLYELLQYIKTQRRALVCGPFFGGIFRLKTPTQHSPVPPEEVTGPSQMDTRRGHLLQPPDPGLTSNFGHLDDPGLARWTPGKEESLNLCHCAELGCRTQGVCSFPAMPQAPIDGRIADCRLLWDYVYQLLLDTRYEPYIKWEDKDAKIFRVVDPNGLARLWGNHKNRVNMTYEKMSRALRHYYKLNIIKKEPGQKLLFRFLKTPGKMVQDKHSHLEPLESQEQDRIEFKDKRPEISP
# Procedure, shortened: as §1
# ELF5 = biological target: T11, ELF5 (Homo sapiens, UniProt Q9UKW6-2 1-255)
# T11 sequence: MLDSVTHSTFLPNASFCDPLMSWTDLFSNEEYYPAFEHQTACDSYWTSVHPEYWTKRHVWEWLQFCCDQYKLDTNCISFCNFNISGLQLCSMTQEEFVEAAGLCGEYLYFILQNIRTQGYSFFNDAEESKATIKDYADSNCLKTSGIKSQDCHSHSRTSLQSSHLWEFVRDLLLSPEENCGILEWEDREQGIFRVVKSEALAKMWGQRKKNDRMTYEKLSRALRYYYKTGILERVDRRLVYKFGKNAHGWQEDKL
# Procedure, shortened: as §1
# ETV3 = biological target: T12, ETV3 (Homo sapiens, UniProt P41162-2 1-143)
# T12 sequence: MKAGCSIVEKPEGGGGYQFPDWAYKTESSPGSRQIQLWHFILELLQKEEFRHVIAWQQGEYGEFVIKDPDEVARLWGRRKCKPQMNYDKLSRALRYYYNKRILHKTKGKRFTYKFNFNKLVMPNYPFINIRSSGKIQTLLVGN
# Procedure, shortened: as §1
# ETV6 = ETV6 (Homo sapiens, UniProt P41212 1-452)
# ETV6, sequence (P41212 whole entry): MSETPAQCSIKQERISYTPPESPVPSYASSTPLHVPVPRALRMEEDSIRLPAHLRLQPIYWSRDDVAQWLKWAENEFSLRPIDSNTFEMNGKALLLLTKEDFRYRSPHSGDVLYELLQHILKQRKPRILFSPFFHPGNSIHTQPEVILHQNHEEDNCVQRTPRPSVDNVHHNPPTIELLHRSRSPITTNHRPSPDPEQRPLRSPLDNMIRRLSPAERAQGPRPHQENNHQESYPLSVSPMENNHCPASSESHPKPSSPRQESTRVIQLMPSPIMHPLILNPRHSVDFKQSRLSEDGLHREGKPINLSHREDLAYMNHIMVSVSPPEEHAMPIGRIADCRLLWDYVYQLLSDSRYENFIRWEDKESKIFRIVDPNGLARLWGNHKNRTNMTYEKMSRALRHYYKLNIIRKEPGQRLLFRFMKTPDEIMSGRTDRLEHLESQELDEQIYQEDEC
# Procedure, shortened: as §1
Sequence,binding signal (FEV),binding signal (ETV5),binding signal (SPIC),binding signal (ELF4),binding signal (ELK4),binding signal (ETV2),binding signal (ELF3),binding signal (ETV1),binding signal (ERF),binding signal (ETV3L),binding signal (ETS2),binding signal (SPDEF),binding signal (ETV7),binding signal (ELF5),binding signal (ETV3),binding signal (ETV6)
CGTATC,"1.28 fold enrichment (6-mer frequency, TF over GST control)","1.13 fold enrichment (6-mer frequency, TF over GST control)","1.19 fold enrichment (6-mer frequency, TF over GST control)","1.2 fold enrichment (6-mer frequency, TF over GST control)","1.16 fold enrichment (6-mer frequency, TF over GST control)","1.15 fold enrichment (6-mer frequency, TF over GST control)","1.13 fold enrichment (6-mer frequency, TF over GST control)","1.18 fold enrichment (6-mer frequency, TF over GST control)","1.15 fold enrichment (6-mer frequency, TF over GST control)","1.24 fold enrichment (6-mer frequency, TF over GST control)","1.11 fold enrichment (6-mer frequency, TF over GST control)","1.57 fold enrichment (6-mer frequency, TF over GST control)","1.1 fold enrichment (6-mer frequency, TF over GST control)","1.19 fold enrichment (6-mer frequency, TF over GST control)","1.28 fold enrichment (6-mer frequency, TF over GST control)","1.09 fold enrichment (6-mer frequency, TF over GST control)"
GCTACG,"1.16 fold enrichment (6-mer frequency, TF over GST control)","1.14 fold enrichment (6-mer frequency, TF over GST control)","1.12 fold enrichment (6-mer frequency, TF over GST control)","1.14 fold enrichment (6-mer frequency, TF over GST control)","1.41 fold enrichment (6-mer frequency, TF over GST control)","1.1 fold enrichment (6-mer frequency, TF over GST control)","1.19 fold enrichment (6-mer frequency, TF over GST control)","1.25 fold enrichment (6-mer frequency, TF over GST control)","1.29 fold enrichment (6-mer frequency, TF over GST control)","1.16 fold enrichment (6-mer frequency, TF over GST control)","1.11 fold enrichment (6-mer frequency, TF over GST control)","1.04 fold enrichment (6-mer frequency, TF over GST control)","1.23 fold enrichment (6-mer frequency, TF over GST control)","1.1 fold enrichment (6-mer frequency, TF over GST control)","1.05 fold enrichment (6-mer frequency, TF over GST control)","1.23 fold enrichment (6-mer frequency, TF over GST control)"
AAGTGT,"1.28 fold enrichment (6-mer frequency, TF over GST control)","1.33 fold enrichment (6-mer frequency, TF over GST control)","1.6 fold enrichment (6-mer frequency, TF over GST control)","1.3 fold enrichment (6-mer frequency, TF over GST control)","1.21 fold enrichment (6-mer frequency, TF over GST control)","1.37 fold enrichment (6-mer frequency, TF over GST control)","1.43 fold enrichment (6-mer frequency, TF over GST control)","1.39 fold enrichment (6-mer frequency, TF over GST control)","1.24 fold enrichment (6-mer frequency, TF over GST control)","1.2 fold enrichment (6-mer frequency, TF over GST control)","1.38 fold enrichment (6-mer frequency, TF over GST control)","1.32 fold enrichment (6-mer frequency, TF over GST control)","1.42 fold enrichment (6-mer frequency, TF over GST control)","1.43 fold enrichment (6-mer frequency, TF over GST control)","1.23 fold enrichment (6-mer frequency, TF over GST control)","1.35 fold enrichment (6-mer frequency, TF over GST control)"
